This passage reports composite z-score and z-score results from PubChem BioAssay.

SMILES strings stand for the structures. Calls of active or inactive are those of the source. Unless noted, no rule for the calls is given here.

Assay [1] is described as follows: compounds binding Alexa647 anti-His antibody – biochemical, small-molecule microarray, 635 nm fluorescence, artefact control for SMM control protein annotation, primary screen (AID 1128).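 Also: score merges feature fluorescence with signal-to-noise for each printed compound spot.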 The conditions noted are these: higher = more signal.
The subject of assay [2] is Human papillomavirus type 1a E7 protein (residues 1-88). The assay can be described thus: HPV1a E7 small-molecule binders, primary screen, biochemical, small-molecule microarray, residues 1-88, 635 nm (AID 1129). The conditions noted are these: small-molecule microarray binding, fluorescence 635 nm; higher = more signal.
The target of assay [3] is Focal adhesion kinase 1 (Homo sapiens) (UniProt Q05397). The assay can be described thus: PTK2 protein binding on printed compound slides – biochemical, small-molecule microarray, 635/667 nm fluorescence, BSA, DTT, primary screen (AID 1130).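 Also: composite of spot emission at 667 nm and signal to noise over triplicate slides.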 Particulars: 635 nm fluorescence, higher = more signal.
Assay [4] relates to Fibrinogen (Alexa647-labelled). The assay can be described thus: Alexa647-fibrinogen binding to printed small molecules – biochemical, small-molecule microarray, 635/667 nm fluorescence, artefact control for SMM control-protein annotation, profiling panel (AID 1131).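 Also: z-score merges 667 nm fluorescence with per-spot signal-to-noise over triplicate slides.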 Particulars: fibrinogen-A647 binding fluorescence, higher = more signal.
The target of assay [5] is Follistatin (Homo sapiens) (UniProt P19883). In words: FST protein binding to printed compounds – biochemical, small-molecule microarray, 635/667 nm fluorescence, primary screen (AID 1132). Particulars: 635 nm fluorescence, higher = more signal.
For assay [6], the target named is Fibroblast growth factor 2 (Homo sapiens) (UniProt P09038). The assay can be described thus: basic fibroblast growth factor binding to printed compounds – biochemical, small-molecule microarray, 635/667 nm fluorescence, primary screen (AID 1133). The conditions noted are these: FGF2, fluorescence 635/667, higher = more signal.
A short description of assay [7]: JC-1 mitochondrial potential readout, lung cancer cells – cell-based, A549, JC-1 fluorescence, basal, 24 h, 100 nL, profiling panel (AID 1138).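 Also: A549 lung adenocarcinoma cells under basal conditions with no added stimulus; test concentration not given here.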 Particulars: higher = more signal.
For the next assay, the system named is Lefty1. In words: Lefty1 protein binding to printed compounds – biochemical, small-molecule microarray, 635/667 nm fluorescence, primary screen (AID 1139). The conditions noted are these: fluorescence 635/667, higher = more signal.
Assay [8] relates to wheat germ agglutinin (Triticum aestivum), Alexa647-labelled. The assay can be described thus: Alexa647-WGA lectin binding to printed small molecules – biochemical, small-molecule microarray, 635/667 nm fluorescence, artefact control for SMM control-protein annotation, profiling panel (AID 1140).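 Also: score merges 667 nm feature emission with signal to noise over triplicate slides.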 The conditions noted are these: WGA-A647 binding, 635 nm fluorescence, higher = more signal.

The target of assay [9] is Luciferin 4-monooxygenase (Photinus pyralis) (UniProt P08659). In words: inhibition of purified Photinus pyralis luciferase – biochemical, luminescence, purified enzyme, 2006 set, primary screen (AID 1141).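 Also: cell-free assay with purified firefly luciferase at 100 ng per well in PBS; test concentration not given here.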 Particulars: purified firefly luciferase, SteadyGlo luminescence, 30 min; higher = more signal, called active from +8 up or from −8 down.
For assay [10], the system named is Wnt5a (protein binding on small-molecule microarray). The assay can be described thus: small molecules binding Wnt5a protein – biophysical, small-molecule microarray, 635/667 nm fluorescence, primary screen (AID 1142).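 Also: fluorescence read at 667 nm with signal to noise per printed feature.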 The conditions noted are these: 635 nm fluorescence, higher = more signal.
Assay [11] in a line: ATP-based viability of Huh7 replicon cells – cell-based, CellTiter-Glo luminescence, basal, 48 h, cytotoxicity control for HCV replication inhibitor project, primary screen (AID 1143).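 Also: Huh7 hepatoma cells carrying a hepatitis C replication reporter with no stimulus; test concentration not given here.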 Particulars: higher = more signal, called active from +8 up or from −8 down. On the technique in general: Replicon systems follow genome replication, usually without infectious particles.
Assay [12] in a line: Pseudomonas biofilm growth suppression – PAO1 strain, BacTiter-Glo luminescence, LB-PBS, primary screen (AID 1144). Particulars: P. aeruginosa PAO1 biofilm, 12 h, higher = more signal.
Assay [13] can be described thus: basal CRE-LacZ reporter activity in PC12 – cell-based, unstimulated, primary screen (AID 1145). Particulars: no forskolin, luminescence, 4.5 h, higher = more signal, called active from +8 up or from −8 down.
The nature of assay [14]: forskolin-driven CRE-LacZ activity in PC12 – cell-based, CRE-LacZ reporter, forskolin-stimulated, primary screen (AID 1146).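 Also: PC12 cells with 6xCRE LacZ reporter stimulated by forskolin 10 µM; beta-galactosidase reporter signal reflecting CREB driven transcription.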 Particulars: luminescence, 4.5 h, higher = more signal, called active from +8 up or from −8 down.
Assay [15] addresses Streptavidin (Streptomyces avidinii) (UniProt P22629). The assay can be described thus: compounds binding control protein streptavidin – biophysical, small-molecule microarray, 635/667 nm fluorescence, artefact control for SMM compound annotation, primary screen (AID 1147).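 Also: signal reflects streptavidin binding to arrayed compounds as a control protein.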 Particulars: higher = more signal.
Assay [16] can be described thus: probe aInhba binding on compound microarray – biochemical, small-molecule microarray, 635/667 nm fluorescence, primary screen (AID 1148).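 Also: score merges 667nm spot fluorescence with signal-to-noise for antibody binding to printed compounds.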 Particulars: higher = more signal.
Assay [17] concerns the target Torsin-1A (Homo sapiens) (UniProt O14656). The assay can be described thus: TOR1A wild-type binding on microarray – cell lysate, small-molecule microarray, lysate, 635/667 nm, primary screen (AID 1149). Particulars: COS7 hTOR1A-WT lysate, 635 nm fluorescence, higher = more signal.
Assay [18] has the same target. The assay can be described thus: torsin A mutant lysate binding on microarrays – cell lysate, small-molecule microarray, COS7 lysate, 635/667 nm fluorescence, primary screen (AID 1150).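 Also: score pools 667 nm emission and signal to noise measuring lysate protein binding.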 The conditions noted are these: COS7 hTOR1A mutant lysate, 635 nm fluorescence, higher = more signal.
The subject of assay [19] is Sonic hedgehog protein (Shh). The assay can be described thus: Sonic hedgehog microarray binding compounds – biochemical, small-molecule microarray, 635/667 nm fluorescence, primary screen (AID 1151).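 Also: Shh protein binding to compounds spotted on small-molecule microarray slides; score combines spot fluorescence intensity with signal-to-noise across triplicate slides.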 The conditions noted are these: 635 nm fluorescence, higher = more signal.

Chain of Fibroblast growth factor 2 (Homo sapiens) (P09038 whole entry, looked up): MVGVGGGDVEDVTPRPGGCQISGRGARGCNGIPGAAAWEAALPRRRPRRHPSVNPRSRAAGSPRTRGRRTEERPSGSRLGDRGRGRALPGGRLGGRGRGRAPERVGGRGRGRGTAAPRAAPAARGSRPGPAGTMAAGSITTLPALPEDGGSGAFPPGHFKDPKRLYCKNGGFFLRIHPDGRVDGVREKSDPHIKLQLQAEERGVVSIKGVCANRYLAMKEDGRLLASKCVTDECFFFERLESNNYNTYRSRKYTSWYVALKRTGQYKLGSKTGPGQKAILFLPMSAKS
Chain of Follistatin (Homo sapiens) (P19883 whole entry, looked up): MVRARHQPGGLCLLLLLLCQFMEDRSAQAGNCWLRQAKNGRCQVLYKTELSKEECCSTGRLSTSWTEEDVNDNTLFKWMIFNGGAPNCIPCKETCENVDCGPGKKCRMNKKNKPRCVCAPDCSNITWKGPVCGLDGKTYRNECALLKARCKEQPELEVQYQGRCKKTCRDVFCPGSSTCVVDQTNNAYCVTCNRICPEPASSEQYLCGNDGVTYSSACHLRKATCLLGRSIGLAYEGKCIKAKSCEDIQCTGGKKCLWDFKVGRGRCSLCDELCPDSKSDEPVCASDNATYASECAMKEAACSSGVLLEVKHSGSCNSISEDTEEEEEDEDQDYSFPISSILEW
Chain of Torsin-1A (Homo sapiens) (O14656 whole entry, looked up): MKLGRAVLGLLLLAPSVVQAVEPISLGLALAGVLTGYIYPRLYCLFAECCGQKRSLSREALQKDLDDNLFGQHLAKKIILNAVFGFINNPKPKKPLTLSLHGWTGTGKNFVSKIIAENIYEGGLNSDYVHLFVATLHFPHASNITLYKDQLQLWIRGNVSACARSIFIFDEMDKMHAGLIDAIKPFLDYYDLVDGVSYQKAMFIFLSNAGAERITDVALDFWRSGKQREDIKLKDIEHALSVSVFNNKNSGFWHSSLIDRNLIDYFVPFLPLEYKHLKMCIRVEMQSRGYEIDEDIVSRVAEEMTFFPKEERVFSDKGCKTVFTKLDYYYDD
Chain of Focal adhesion kinase 1 (Homo sapiens) (Q05397 whole entry, looked up): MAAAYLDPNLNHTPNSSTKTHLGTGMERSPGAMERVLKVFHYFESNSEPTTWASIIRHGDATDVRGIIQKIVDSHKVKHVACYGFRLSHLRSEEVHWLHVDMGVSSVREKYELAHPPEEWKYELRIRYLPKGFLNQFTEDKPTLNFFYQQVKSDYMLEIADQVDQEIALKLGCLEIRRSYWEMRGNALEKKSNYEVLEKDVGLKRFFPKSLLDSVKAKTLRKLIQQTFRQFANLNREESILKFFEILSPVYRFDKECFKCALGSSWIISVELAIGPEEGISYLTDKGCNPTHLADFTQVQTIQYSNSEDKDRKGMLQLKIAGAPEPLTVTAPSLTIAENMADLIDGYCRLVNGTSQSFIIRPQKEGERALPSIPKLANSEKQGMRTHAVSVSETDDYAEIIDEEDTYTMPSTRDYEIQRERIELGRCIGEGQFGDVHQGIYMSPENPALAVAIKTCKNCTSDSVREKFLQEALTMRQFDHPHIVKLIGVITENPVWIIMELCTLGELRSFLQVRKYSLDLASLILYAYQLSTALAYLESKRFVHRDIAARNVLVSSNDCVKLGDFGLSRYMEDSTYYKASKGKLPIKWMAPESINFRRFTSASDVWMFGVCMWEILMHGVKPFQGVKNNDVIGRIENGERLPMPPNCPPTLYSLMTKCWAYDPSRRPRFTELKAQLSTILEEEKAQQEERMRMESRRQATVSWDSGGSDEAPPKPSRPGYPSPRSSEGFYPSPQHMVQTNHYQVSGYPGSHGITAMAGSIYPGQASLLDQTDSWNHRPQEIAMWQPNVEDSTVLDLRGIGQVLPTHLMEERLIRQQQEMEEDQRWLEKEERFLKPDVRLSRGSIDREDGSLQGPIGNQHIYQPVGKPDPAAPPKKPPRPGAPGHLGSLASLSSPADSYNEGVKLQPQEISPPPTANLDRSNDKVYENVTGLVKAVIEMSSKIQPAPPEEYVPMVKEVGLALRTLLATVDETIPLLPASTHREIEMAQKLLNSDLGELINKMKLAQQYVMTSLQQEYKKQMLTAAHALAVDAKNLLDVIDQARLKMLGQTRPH
Chain of Streptavidin (Streptomyces avidinii) (P22629 whole entry, looked up): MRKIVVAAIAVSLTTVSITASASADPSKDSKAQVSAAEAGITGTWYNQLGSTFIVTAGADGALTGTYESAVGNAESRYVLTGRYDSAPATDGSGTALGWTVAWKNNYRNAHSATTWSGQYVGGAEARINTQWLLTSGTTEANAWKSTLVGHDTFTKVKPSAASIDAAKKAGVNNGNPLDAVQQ
Chain of Luciferin 4-monooxygenase (Photinus pyralis) (P08659 whole entry, looked up): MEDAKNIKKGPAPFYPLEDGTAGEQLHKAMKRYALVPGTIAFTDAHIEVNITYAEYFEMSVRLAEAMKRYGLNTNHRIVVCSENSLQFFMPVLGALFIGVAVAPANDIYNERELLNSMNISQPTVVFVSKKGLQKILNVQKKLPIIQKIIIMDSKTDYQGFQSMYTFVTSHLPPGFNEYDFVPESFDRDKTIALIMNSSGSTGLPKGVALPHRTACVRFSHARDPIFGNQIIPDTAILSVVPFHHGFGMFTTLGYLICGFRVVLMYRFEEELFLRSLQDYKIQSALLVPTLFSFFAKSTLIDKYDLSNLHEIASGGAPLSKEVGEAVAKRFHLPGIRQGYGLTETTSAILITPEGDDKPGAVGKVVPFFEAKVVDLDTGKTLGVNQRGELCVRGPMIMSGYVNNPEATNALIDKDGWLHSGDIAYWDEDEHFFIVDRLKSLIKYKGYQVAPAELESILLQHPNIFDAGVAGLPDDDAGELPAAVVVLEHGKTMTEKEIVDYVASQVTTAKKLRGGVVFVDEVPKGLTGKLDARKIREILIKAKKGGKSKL

Regarding `COc1ccc(COC(=O)NN=C2C[C@@H](O)[C@@H](O)[C@@H]3[C@@H]4C(=O)N(c5ccc(F)cc5F)C(=O)[C@@H]4CC[C@H]23)cc1`, the composite z-score in assay [1] is 0.524; in assay [2], -0.199; in assay [3], 0.168; in assay [4], 0.89; in [5], -0.469; in assay [6], 0.0314. The composite z-score with Lefty1 was -0.773; in [8], 0.4; in assay [10], 0.118; in [15], 1.19; in assay [16] it was -0.0719; with Torsin-1A (Homo sapiens) [17], -0.309. Also, the composite z-score in the assay with Torsin-1A (Homo sapiens) [18] is 0.627; in assay [19], -1.52. The z-score was -0.654 in [7]; 0.732 (inactive) in [9]; -1.64 (inactive) in [11]; -0.597 (inactive) in assay [12]; -1.02 (inactive) in [13]; 0.454 (inactive) in [14].
Take `COc1ccc(O[C@@H]2[C@H](O)CO[C@@H]2C=Cc2ccccc2)cc1`: the composite z-score in [1] is -0.198; in assay [2], -0.222; in [3], 0.166; in [4], -0.223; in assay [5] it was 0.409; in [6] it was 0.758. The composite z-score with Lefty1 was 0.397; in assay [8], -0.124; in [10], 0.059; in [15] it was -0.0696; in assay [16] it was -0.128; in the assay with Torsin-1A (Homo sapiens) [17], -0.071. Besides, the composite z-score in the assay with Torsin-1A (Homo sapiens) [18] was 0.55; in assay [19] it was 0.503. The z-score in [7] was -0.464; in [9], -0.451 (inactive); in [11], -2.79 (inactive); in assay [12], -0.828 (inactive); in [13], -0.613 (inactive); in assay [14], -0.736 (inactive).
`Cc1cc2c(nc1C)CCCCN2CC(C)ON=C1[C@H]2CCn3c(=O)n(-c4ccccc4)c(=O)n3[C@H]2[C@H](O)[C@@H]2O[C@H]12` (stereo not given in full): the composite z-score in assay [1] is 0.761; in assay [2], -0.0951; in assay [3], -0.0065; in [4], 0.7; in [5] it was 0.7; in [6] it was 0.875. For the same compound, the composite z-score is 1.31 in the assay with Lefty1; 1 in assay [8]; 0.384 in [10]; -0.251 in assay [15]; -0.125 in assay [16]; -0.0459 in the assay with Torsin-1A (Homo sapiens) [17]. The composite z-score with Torsin-1A (Homo sapiens) [18] is -0.136; in [19], 0.829. Also, the z-score in assay [7] is -0.196; in [9] it was -0.661 (inactive); in assay [11] it was -0.299 (inactive); in assay [12], 0.888 (inactive); in assay [13], -1.21 (inactive); in assay [14], -0.379 (inactive).
For `COc1ccc(COC(=O)NN=C2C[C@@H](O)[C@@H](O)[C@@H]3[C@@H]4C(=O)N(c5cccc(Oc6ccccc6)c5)C(=O)[C@@H]4CC[C@@H]23)cc1`, the composite z-score is 0.177 in [1]; -0.181 in assay [2]; -0.0032 in [3]; 0.238 in assay [4]; -0.823 in [5]; -0.415 in assay [6]. Moreover, the composite z-score in the assay on Lefty1 was -0.282; in [8], 0.485; in assay [10] it was -0.365; in [15], 0.519; in assay [16] it was -0.162; in the assay with Torsin-1A (Homo sapiens) [17] it was 0.574. The composite z-score in the assay with Torsin-1A (Homo sapiens) [18] is -0.101; in [19] it was -1.38. Further, the z-score is -0.201 in assay [7]; 0.891 (inactive) in [9]; -0.201 (inactive) in assay [11]; 0.791 (inactive) in [12]; 2.15 (inactive) in assay [13]; 0.087 (inactive) in assay [14].
In the case of `CCCNC(=O)OC[C@H]1O[C@H](CCON=C(C)CCN2CCCc3nc(C)c(C)cc32)C=C[C@@H]1Oc1ccc(OC)cc1`, the composite z-score in [1] was 1.4; in assay [2] it was 1.09; in [3] it was 0.664; in [4], 0.808; in [5], 0.585; in [6] it was 0.499. Further, the composite z-score with Lefty1 turned out to be 0.252; in assay [8], 0.625; in [10], 0.146; in assay [15] it was 0.668; in assay [16], 0.0028; in the assay with Torsin-1A (Homo sapiens) [17], 0.182. In addition, the composite z-score with Torsin-1A (Homo sapiens) [18] is -0.0347; in [19] it was 0.368. Moreover, the z-score in assay [7] is 1.85; in [9] it was 0.326 (inactive); in assay [11], -2.37 (inactive); in [12] it was -0.489 (inactive); in [13] it was 2.72 (inactive); in [14] it was 0.367 (inactive).
